The source of these data is PubChem BioAssay (NCI).

Some test systems named below: NCI-H23 lung; NCI-H226 lung; NCI-H322M lung; HOP-62 NSCLC; NCI-H460 lung; HOP-92 NSCLC; NCI-H522 lung; A549/ATCC NSCLC; 786-0 renal; COLO 205 colon; DU-145 prostate; K-562 leukemia; MALME-3M melanoma; MDA-MB-231 breast; RXF 393 renal; SF-268 CNS; SF-295 CNS; SF-539 CNS; UACC-257 melanoma; M14 melanoma.
Common to all, as to test: NCI-60 one-dose screen, 48 h (100 = growth as untreated, 0 = no growth, -100 = all killed)
What all share (conditions): 10 µM unless noted

This is part of a sample that, as a whole, favours compounds with a hit. Of some 83,000 tested, about 20% had one in any assay.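 Single-dose data. Exposure time 48 hours. Values below 10 considered active.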 Unmarked numbers belong to inactive results. The source made the active and inactive calls.

Turning to `Cn1cnc2c(F)c(Nc3ccc(Br)cc3F)c(C(=O)NOCCO)cc21`, the growth in the assay with NCI-H23 lung is 22%; in the assay on NCI-H226 lung, 56.6%; with NCI-H322M lung, 18.9%; in the assay on HOP-62 NSCLC, 32.7%; with NCI-H460 lung it was 62.6%; in the assay with HOP-92 NSCLC it was -4.91% (active). Besides, the growth in the assay with NCI-H522 lung was 60.9%; with A549/ATCC NSCLC, 30.9%; in the assay with 786-0 renal, 67.4%; in the assay on COLO 205 colon, -2.54% (active); with DU-145 prostate, 64.2%; in the assay with K-562 leukemia, 49.4%. For the same molecule, the growth in the assay with MALME-3M melanoma was -2.35% (active); with MDA-MB-231 breast, 34.9%; in the assay on RXF 393 renal, 19.5%; with SF-268 CNS it was 70.8%; in the assay on SF-295 CNS, 76.3%; in the assay on SF-539 CNS it was 62.6%. Further, the growth with UACC-257 melanoma is -25.8% (active); with M14 melanoma, 2.5% (active).

For the molecule `O=C1NC(=O)[C@@H](c2cn3c4c(cccc24)CCC3)[C@@H]1c1c[nH]c2ccccc12`, the growth in the assay with NCI-H23 lung was 32.5%; with NCI-H226 lung it was 57%; with NCI-H322M lung it was 41.9%; in the assay on HOP-62 NSCLC it was 5.24% (active); in the assay with NCI-H460 lung it was 5.41% (active); in the assay with HOP-92 NSCLC, 31%. Also, the growth was -0.0655% (active) with NCI-H522 lung; 6.25% (active) in the assay with A549/ATCC NSCLC; 21.5% with 786-0 renal; -57.3% (active) in the assay with COLO 205 colon; 15% in the assay with DU-145 prostate; 9.6% (active) in the assay with K-562 leukemia. The growth in the assay on MALME-3M melanoma was 59.7%; in the assay on MDA-MB-231 breast, 34.1%; in the assay with RXF 393 renal, 6.54% (active); in the assay with SF-268 CNS, 34.2%; with SF-295 CNS, 19.2%; in the assay on SF-539 CNS it was -17.3% (active). The figures for the growth with UACC-257 melanoma and in the assay with M14 melanoma were 38.5% and 8.08% (active), respectively.

`O=c1sn(-c2cccc3ccccc23)c(=O)n1Cc1ccccc1`: the growth in the assay with NCI-H23 lung was 100%; in the assay with NCI-H226 lung it was 96.8%; in the assay with NCI-H322M lung, 102%; in the assay on HOP-62 NSCLC it was 76.6%; with NCI-H460 lung it was 101%; with HOP-92 NSCLC, 89.3%. The growth in the assay with NCI-H522 lung is 74.4%; in the assay with A549/ATCC NSCLC, 70.7%; in the assay with 786-0 renal it was 107%; in the assay with COLO 205 colon, 89.8%; with DU-145 prostate, 108%; with K-562 leukemia, 9.59% (active). Also, the growth in the assay with MALME-3M melanoma was 96.5%; with MDA-MB-231 breast it was 101%; in the assay with RXF 393 renal it was 99.3%; with SF-268 CNS, 105%; in the assay with SF-295 CNS, 105%; in the assay on SF-539 CNS, 114%. The growth with UACC-257 melanoma is 89.2%; in the assay on M14 melanoma, 89.8%.

With `Cc1cn(-c2cc(NC(=O)c3ccc(C)c(Nc4nccc(-c5cnccn5)n4)c3)cc(C(F)(F)F)c2)cn1`, the growth is 73% in the assay on NCI-H23 lung; 86.9% with NCI-H226 lung; 95.3% in the assay with NCI-H322M lung; 55.9% with HOP-62 NSCLC; 61.7% in the assay on NCI-H460 lung; 89% in the assay with HOP-92 NSCLC. In addition, the growth was 43.1% in the assay with NCI-H522 lung; 62.5% with A549/ATCC NSCLC; 97.7% in the assay with 786-0 renal; 25.3% in the assay with COLO 205 colon; 82.2% in the assay with DU-145 prostate; 4.39% (active) in the assay on K-562 leukemia. Further, the growth with MALME-3M melanoma was 16.6%; in the assay on MDA-MB-231 breast, 55.4%; with RXF 393 renal it was 129%; in the assay on SF-268 CNS, 65.1%; with SF-295 CNS, 93.9%; in the assay on SF-539 CNS, 98.2%. Further, the growth with UACC-257 melanoma was 38.4%; in the assay with M14 melanoma it was 18.7%.

Turning to `CN1CCN(c2nc(C3=C(c4c[nH]c5ccccc45)C(=O)NC3=O)c3ccccc3n2)CC1`, the growth in the assay on NCI-H23 lung was 70.1%; in the assay with NCI-H226 lung, 73.8%; with NCI-H322M lung it was 29.2%; in the assay on HOP-62 NSCLC, 44.3%; with NCI-H460 lung it was 87.5%; with HOP-92 NSCLC, 80.7%. The growth in the assay on NCI-H522 lung was 68%; with A549/ATCC NSCLC it was 51.7%; in the assay on 786-0 renal it was 92.8%; in the assay with COLO 205 colon, -2.65% (active); in the assay with DU-145 prostate, 90.5%; in the assay with K-562 leukemia, 66.5%. Further, the growth in the assay with MALME-3M melanoma is -12.8% (active); in the assay on MDA-MB-231 breast, 70.6%; in the assay with RXF 393 renal it was 120%; in the assay with SF-268 CNS it was 95.1%; with SF-295 CNS, 98.7%; with SF-539 CNS, 92.2%. Moreover, the growth is -20% (active) in the assay with UACC-257 melanoma and 12.2% with M14 melanoma.

Regarding `Cn1c(=O)c(F)c(Nc2ccc(I)cc2F)c2c(=O)n(C[C@@H](O)CO)cnc21`, the growth with NCI-H23 lung was 21.5%; in the assay with NCI-H226 lung, 52.5%; in the assay with NCI-H322M lung, 14%; with HOP-62 NSCLC, 22.5%; with NCI-H460 lung, 62.3%; in the assay on HOP-92 NSCLC it was -23.8% (active). Moreover, the growth was 41.4% in the assay on NCI-H522 lung; 19.2% with A549/ATCC NSCLC; 58.3% in the assay on 786-0 renal; 2.24% (active) in the assay on COLO 205 colon; 52.1% in the assay on DU-145 prostate; 28.5% in the assay on K-562 leukemia. Moreover, the growth in the assay with MALME-3M melanoma is 0.26% (active); in the assay with MDA-MB-231 breast it was 19%; in the assay on RXF 393 renal, -3.91% (active); in the assay on SF-268 CNS, 59.5%; with SF-295 CNS, 77.5%; in the assay on SF-539 CNS, 52.3%. The growth is -21.4% (active) in the assay with UACC-257 melanoma and 6.75% (active) in the assay on M14 melanoma.

With `COc1cc(Nc2ncc(F)c(Nc3ccc4c(n3)NC(=O)C(C)(C)O4)n2)cc(OC)c1OC`, the growth in the assay with NCI-H23 lung is 52.1%; in the assay with NCI-H226 lung it was 12.2%; with NCI-H322M lung, 41.8%; with HOP-62 NSCLC, 27.3%; with NCI-H460 lung, 65%; in the assay on HOP-92 NSCLC it was 2.19% (active). The growth in the assay with NCI-H522 lung is 6.57% (active); with A549/ATCC NSCLC, 26.8%; in the assay on 786-0 renal, 29%; in the assay with COLO 205 colon it was 18.9%; in the assay with DU-145 prostate, 48.8%; in the assay on K-562 leukemia it was 66.5%. The growth with MALME-3M melanoma is 88.7%; in the assay with MDA-MB-231 breast, 41.7%; in the assay with RXF 393 renal, -40.3% (active); in the assay on SF-268 CNS, 29.8%; with SF-295 CNS, 59.9%; in the assay with SF-539 CNS, -14.8% (active). Also, the growth with UACC-257 melanoma was 57.1%; with M14 melanoma, 57.5%.
